{"source": "PubChem BioAssay (Tox21)", "note": "Unmarked numbers belong to inactive results. Entries that show only a call come without a potency. Activity calls are given as the source filed them. The call rests on the fitted dose curve; in most records, active means well fitted curve in the direction sought with a large enough effect in the repeat runs; inconclusive means weak or mixed curves; inactive means flat fitted curve, though single readings scatter."}
{"test": "qHTS assay to test for compound auto fluorescence at 535 nm (green) in HepG2 cell free culture (AID 720686)", "conditions": "Cell-free medium, green autofluorescence 485/535 nm; series mostly up to 91.3 µM", "description": "U.S. Tox21 Program National Center for Advancing Translational Sciences [NCATS] NIH Chemical Genomics Center [NCGC] U.S. Environmental Protection Agency [EPA] National Institutes of Environmental Health Sciences [NIEHS] National Toxicology Program [NTP] U.S. Food and Drug Administration [FDA] Tox21 Assay Overview: Compound auto fluorescence often interferes with screening of the compound library against various biological targets and signaling pathways. Some of these compounds may have fluorophoric properties. Such properties may interfere with the assay outputs resulting in false positives and/or negatives. To decrease such complications and ensure the compound activities are relevant in terms of biological response, the Tox21 10K compound library was screened for auto fluorescence. From the fluorophores used as reporter signals in our screening assays, the auto fluorescence equivalencies of compounds against three fluorophores have been evaluated: Triamterene, Fluorescein and Rose Bengal sodium for blue, green and red fluorescence, respectively. The fluorescence intensities were measured using Excitation/Emission wavelengths at 405/460nm, 485/535nm and 540/590nm for blue, green and red labels, respectively. This assay includes the green fluorescence data.\nTox21 Assay Protocol Summary: 5 uL of culture medium (MEM containing 10% FBS) per well was dispensed into black wall/clear bottom 1536-well plates using a Multidrop Combi Dispenser (ThermoFisher Scientific, Waltham, MA). After 23 nL compound or DMSO vehicle was transferred into assay plate by a pintool work station (Kalypsys, San Diego, CA), fluorescence intensities in the assay plates were measured by an Envision (PerkinElmer, Shelton, CT) plate reader using three labels for measuring blue, green and red fluorescence at […] 460, 535 and 590nm respectively."}
{"smiles": "CCCCC(CC)COC(=O)c1ccccc1C(=O)O", "note": "(stereo not given)", "Potency": "inactive"}
{"smiles": "CCCCCCCC[P+](CCCCCCCC)(CCCCCCCC)CCCCCCCC", "Potency": "inactive"}
{"smiles": "O=c1[nH]cnc2nc[nH]c12", "Potency": "inactive"}
{"smiles": "O=C1c2c(O)ccc(Nc3ccc(CCO)cc3)c2C(=O)c2c([N+](=O)[O-])ccc(O)c21", "Potency": "inactive"}
{"smiles": "O=C1CCCCCN1SSN1CCCCCC1=O", "Potency": "inactive"}
{"smiles": "CCCC(c1cc(C(C)(C)C)c(O)cc1C)c1cc(C(C)(C)C)c(O)cc1C", "Potency": "inactive"}
{"smiles": "CCC(C)(C)C1CCCCC1OC(C)=O", "note": "(stereo not given)", "Potency": "inactive"}
{"smiles": "CCC(Cl)C(Cl)C(Cl)CC(Cl)C(Cl)C(C)Cl", "note": "(stereo not given)", "Potency": "inactive"}
{"smiles": "C[C@@H]1C[C@H]2[C@@H]3CCC4=CC(=O)C=C[C@]4(C)[C@@]3(Cl)[C@@H](O)C[C@]2(C)[C@@]1(OC(=O)c1ccco1)C(=O)CCl", "fluorescence, % of fluorescein control": "-0.0158% [at 18.6 µM]"}
{"smiles": "CC(=O)N1CCN(c2ccc(OC[C@H]3CO[C@](Cn4ccnc4)(c4ccc(Cl)cc4Cl)O3)cc2)CC1", "Potency": "inactive"}
{"smiles": "O=C(O)c1c(Cl)cccc1Cl", "Potency": "inactive"}
{"smiles": "NC(=NCCCCCCN=C(N)/N=C(\\N)Nc1ccc(Cl)cc1)/N=C(\\N)Nc1ccc(Cl)cc1", "Potency": "inactive"}
{"smiles": "On1ccccc1=S", "Potency": "inactive"}
{"smiles": "COc1cc(/C=C/C(=O)O[C@H]2CC[C@]34C[C@]35CC[C@]3(C)[C@@H]([C@H](C)CCC=C(C)C)CC[C@@]3(C)[C@@H]5CC[C@H]4C2(C)C)ccc1O", "Potency": "inactive"}
{"smiles": "CC(C)OC(=O)c1cc2c(OCC(O)CNC(C)(C)C)cccc2[nH]1", "note": "(stereo not given)", "Potency": "inactive"}
{"smiles": "COc1cc(-c2ccc(N=C=O)c(OC)c2)ccc1N=C=O", "Potency": "inactive"}
{"smiles": "CNCc1cc(F)ccc1Oc1ccc(Cl)c(Cl)c1", "Potency": "inactive"}
{"smiles": "O=C(Oc1cccc2cccnc12)c1ccccc1", "Potency": "inactive"}
{"smiles": "COc1cccc2c1C(=O)c1c(O)c3c(c(O)c1C2=O)C[C@@](O)(C(=O)CO)C[C@@H]3O[C@H]1C[C@H](N)[C@H](O[C@@H]2CCCCO2)[C@H](C)O1", "Potency": "inactive"}
{"smiles": "CC(C)(C)c1ccc(C(=O)O)cc1", "Potency": "inactive"}
{"smiles": "CCOC(=O)O[C@]1(C(=O)OCCl)CC[C@H]2[C@@H]3CCC4=CC(=O)C=C[C@]4(C)[C@H]3[C@@H](O)C[C@@]21C", "Potency": "inactive"}
{"smiles": "ON=C1CCCC1", "Potency": "inactive"}
{"smiles": "Cn1cc(C(=O)[C@@H]2CCc3nc[nH]c3C2)c2ccccc21", "Potency": "inactive"}
{"smiles": "COc1cc(-c2nc(NC(=O)c3cc4cc(C)cc(C)c4n3CC(=O)O)sc2CCC2CCCCC2)c(OC)cc1Cl", "Potency": "inactive"}
{"smiles": "OCc1c[nH]c2ccccc12", "Potency": "inactive"}
{"smiles": "Cc1[nH]cnc1C[C@H]1CCc2c(C)c3ccccc3n2C1=O", "Potency": "inactive"}
{"smiles": "CCOc1nc2cccc(C(=O)OC(C)OC(=O)OC3CCCCC3)c2n1Cc1ccc(-c2ccccc2-c2nn[nH]n2)cc1", "note": "(stereo not given)", "Potency": "inactive"}
{"smiles": "Cc1cc(O)c2ccccc2c1O", "Potency": "inactive"}
{"smiles": "C[C@H](CCC(=O)O)[C@H]1CC[C@H]2[C@@H]3CC[C@@H]4C[C@H](O)CC[C@]4(C)[C@H]3CC[C@]12C", "Potency": "inactive"}
{"smiles": "Cc1onc(-c2ccccc2Cl)c1C(=O)N[C@@H]1C(=O)N2[C@@H]1SC(C)(C)[C@@H]2C(=O)O", "fluorescence, % of fluorescein control": "0.101% [at 18.6 µM]"}
{"smiles": "CCN(CCC#N)c1ccc(N=Nc2c(Cl)cc([N+](=O)[O-])cc2Cl)cc1", "Potency": "inactive"}
{"smiles": "NNc1nc(-c2ccc([N+](=O)[O-])cc2)cs1", "Potency": "inactive"}
{"smiles": "C[C@H]1[C@H]2CC[C@H]3[C@@H]4CC=C5C[C@@H](N(C)C)CC[C@]5(C)[C@H]4CC[C@]23CN1C", "Potency": "inactive"}
{"smiles": "O=C(Nc1cccc([N+](=O)[O-])c1)c1cc2ccccc2cc1O", "Potency": "inactive"}
{"smiles": "c1ccc(CSCc2ccccc2)cc1", "Potency": "inactive"}
{"smiles": "OCCCCCCCCCCCCBr", "Potency": "inactive"}
{"smiles": "CCN(CC)CCNC(=O)c1c(C)[nH]c(/C=C2\\C(=O)Nc3ccc(F)cc32)c1C", "Potency": "inactive"}
{"smiles": "Cc1onc(-c2c(Cl)cccc2Cl)c1C(=O)N[C@@H]1C(=O)N2[C@@H]1SC(C)(C)[C@@H]2C(=O)O", "Potency": "inactive"}
{"smiles": "CCCCCCCCCCCCCC[P+](CCCC)(CCCC)CCCC", "note": "(tested in a mixture with another compound)", "Potency": "inactive"}
{"smiles": "CC(C)(C)c1ccc(C(=O)CCCN2CCC(OC(c3ccccc3)c3ccccc3)CC2)cc1", "Potency": "inactive"}
